According to PubChem BioAssay (EPA / NIEHS):
Where “and” joins values, the source holds several entries; their conditions need not be identical. Identical values can stand only once. Results filed as inconclusive are left out. Calls of active or inactive are those of the source. Rule for the calls: active = hit-call score of the fitted dose curve at least 0.9, where 1 is the maximum; inconclusive = response in the unintended direction; inactive = score below 0.9.

What follows are compounds tested against mouse Estrogen Receptor alpha (Era), Esr1 (gene 13982) (UniProt P19785) (assay: NVS_NR_mERa: NovaScreen (NVS) Nuclear Receptor Binding Assay for mouse Estrogen Receptor alpha (Era) (AID 2283378);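 note: hit means loss of bound radioligand signal relative to DMSO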).
Experimental: NVS_NR_mERa is a biochemical, single-readout assay that uses extracted gene-proteins in a cell-free assay. Measurements were taken 18 hours after chemical dosing in a 96-well plate.NVS_NR_mERa is one of one assay component(s) measured or calculated from the NVS_NR_mERa assay. It is designed to make measurements of radioligand binding, a form of binding reporter, as detected with scintillation counting signals by Filter-based radiodetection technology.Data from the assay component NVS_NR_mERa was analyzed into 1 assay endpoint. This assay endpoint, NVS_NR_mERa, was analyzed in the positive analysis fitting direction relative to DMSO as the negative control and baseline of activity. Using a type of binding reporter, loss-of-signal activity can be used to understand changes in the binding as they relate to the gene Esr1. Furthermore, this assay endpoint can be referred to as a primary readout, because the performed assay has only produced 1 assay endpoint. To generalize the intended target to other relatable targets, this assay endpoint is annotated to the nuclear receptor intended target family, where the subfamily is steroidal.
Binding assays used specific radioligands (tritiated, iodinated) with non-radioactive competitive displacement ligands in agonist or antagonist protocols (as indicated) and various reference compounds and inhibitors to titrate specific binding to receptors and transporters. Most enzyme assays (CYPs, kinases, phosphatases, proteases, HDACs) used recombinant protein and specific substrates (fluorescence mostly, some colorimetric and radioactive) and inhibitors, followed by a biochemical separation of substrate and product. All assays for the biochemical HTS were initially run in duplicate at a single concentration (10 uM for CYP450 assays and 25 uM for all others). […] Each assay was run with positive and negative controls, and concurrent controls on every plate. The follow-up (secondary) screen tested active chemical-pairs in concentration series, as well as a few additional assays not tested in the primary screen, some selected negative inactives, and several cases re-run in the concentration series for confirmatory purposes.

Chain of mouse Estrogen Receptor alpha (Era), Esr1 (gene 13982) (P19785 whole entry, looked up): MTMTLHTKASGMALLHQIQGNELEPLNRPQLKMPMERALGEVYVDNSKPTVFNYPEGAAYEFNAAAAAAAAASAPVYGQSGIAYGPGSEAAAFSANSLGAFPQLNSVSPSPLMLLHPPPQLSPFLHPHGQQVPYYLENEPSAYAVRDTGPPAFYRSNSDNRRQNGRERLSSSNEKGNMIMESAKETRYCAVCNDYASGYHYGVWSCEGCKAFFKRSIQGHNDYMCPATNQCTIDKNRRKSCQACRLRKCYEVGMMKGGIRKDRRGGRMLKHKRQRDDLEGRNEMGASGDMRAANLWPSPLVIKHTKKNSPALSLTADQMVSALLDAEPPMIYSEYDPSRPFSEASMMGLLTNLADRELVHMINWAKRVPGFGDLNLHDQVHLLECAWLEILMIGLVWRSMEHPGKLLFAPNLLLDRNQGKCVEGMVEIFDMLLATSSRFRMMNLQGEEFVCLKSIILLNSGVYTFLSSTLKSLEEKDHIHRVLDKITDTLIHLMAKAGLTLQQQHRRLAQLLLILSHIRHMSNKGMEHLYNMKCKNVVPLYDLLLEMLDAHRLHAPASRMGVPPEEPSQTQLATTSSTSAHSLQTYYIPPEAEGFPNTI

Compound	outcome	AC50
CCCCCCCCCCCCCC[n+]1ccccc1	inactive	
NC(=NCCCCCCN=C(N)/N=C(\N)Nc1ccc(Cl)cc1)/N=C(\N)Nc1ccc(Cl)cc1		137 nM (active) and 292 nM (active)
CCCCCCCCCCCCOC(=O)c1cc(O)c(O)c(O)c1		12.4 µM (active)
NCc1cccc(CN)c1		6.34 µM (active)
Nc1cc(Cl)c(-c2cc(Cl)c(N)cc2Cl)cc1Cl		0.389 µM (active)
C[C@]12CC[C@@H]3c4ccc(O)cc4CC[C@H]3[C@@H]1CC[C@@H]2OC(=O)CCC1CCCC1		0.0452 µM (active)
C=CC(C)(CCC=C(C)C)OC(C)=O (stereo not given)	inactive	
CCCCCCc1ccc(N)cc1		0.138 µM (active)
CN(Cc1cnc2nc(N)nc(N)c2n1)c1ccc(C(=O)N[C@@H](CCC(=O)O)C(=O)O)cc1	inactive	
CCCCCCOC(=O)c1ccc(O)cc1		3.82 µM (active)
